# About 14,000 (4.5%) of roughly 310,000 compounds showed an effect of 50% or more. Effects have a minus sign here. The entries come from a sample that favours strong results as a whole.
# Biological target: human ether-à-go-go-related gene (hERG) potassium channel (human, UniProt Q12809)
# Assay: primary screen, population patch clamp on CHO cells stably expressing hERG; higher = less effect of the substance
# 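Also: peak tail current of the secondary pulse compared with the same well before compound.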
# Sequence of human ether-à-go-go-related gene (hERG) potassium channel (Q12809 whole entry, looked up): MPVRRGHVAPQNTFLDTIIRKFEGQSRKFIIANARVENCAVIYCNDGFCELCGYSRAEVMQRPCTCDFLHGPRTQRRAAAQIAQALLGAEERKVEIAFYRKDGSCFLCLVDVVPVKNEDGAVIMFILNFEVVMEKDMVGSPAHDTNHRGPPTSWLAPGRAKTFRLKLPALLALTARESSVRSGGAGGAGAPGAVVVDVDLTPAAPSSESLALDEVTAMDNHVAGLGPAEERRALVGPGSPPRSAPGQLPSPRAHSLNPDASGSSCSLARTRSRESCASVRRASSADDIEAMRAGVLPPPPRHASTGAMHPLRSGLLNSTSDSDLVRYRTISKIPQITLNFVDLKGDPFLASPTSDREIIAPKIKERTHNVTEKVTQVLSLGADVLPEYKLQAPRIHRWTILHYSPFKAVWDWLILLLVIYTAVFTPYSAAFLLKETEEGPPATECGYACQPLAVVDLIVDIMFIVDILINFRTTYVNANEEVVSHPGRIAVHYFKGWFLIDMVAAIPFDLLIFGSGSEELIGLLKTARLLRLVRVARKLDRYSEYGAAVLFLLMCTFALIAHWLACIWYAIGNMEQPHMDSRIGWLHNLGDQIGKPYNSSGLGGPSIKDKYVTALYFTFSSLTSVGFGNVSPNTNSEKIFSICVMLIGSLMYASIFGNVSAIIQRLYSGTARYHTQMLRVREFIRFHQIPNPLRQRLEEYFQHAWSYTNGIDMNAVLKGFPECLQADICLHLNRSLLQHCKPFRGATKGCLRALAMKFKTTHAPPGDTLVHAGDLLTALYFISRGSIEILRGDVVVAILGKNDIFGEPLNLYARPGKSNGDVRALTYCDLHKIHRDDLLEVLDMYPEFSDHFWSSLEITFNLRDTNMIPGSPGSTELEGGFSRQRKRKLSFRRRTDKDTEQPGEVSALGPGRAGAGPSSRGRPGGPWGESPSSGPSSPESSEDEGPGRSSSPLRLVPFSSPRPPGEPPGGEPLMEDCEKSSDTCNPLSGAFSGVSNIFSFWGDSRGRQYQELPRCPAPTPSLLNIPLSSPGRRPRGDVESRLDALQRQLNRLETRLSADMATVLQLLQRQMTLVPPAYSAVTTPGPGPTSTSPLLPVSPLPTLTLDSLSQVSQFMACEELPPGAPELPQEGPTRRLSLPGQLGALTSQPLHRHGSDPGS
row,SMILES,"hERG current change (%, negative = inhibition) at 10uM"
1,Cc1oc2cc(O)cc(O)c2c(=O)c1-c1ccc2c(c1)OCCCO2,3.88%
2,COc1ccc(/C=C/C(=O)N(Cc2cccs2)C2CCS(=O)(=O)C2)cc1 (centres unmarked),-48.6%
3,OCC1OC(n2cnc3ccccc32)CC1O (centres unmarked),10.8%
4,O=C(O)c1cn(-c2ccccc2)nc1-c1cccnc1,-1.94%
5,O=C(NCCSc1ccccc1)c1ccc(CN2CCOCC2)cc1,-10.3%
6,O=S(=O)(Nc1ccc(-c2ccc3nncn3n2)cc1)c1ccc(Cl)s1,-19.2%
7,COc1ccc(Cc2nnc(N)s2)cc1,15.3%
8,COc1ccccc1N1CCN(CC(O)COc2ccc(C)cc2C)CC1.Cl (centres unmarked),-73.1%
9,Cc1cc(N2CCc3ccccc32)n2ncnc2n1,-0.558%
10,CCOC(=O)N1CCC(N2CCN(Cc3ccccc3)C(CCO)C2)CC1 (centres unmarked),-9.9%
11,Fc1cccc(Cl)c1CSc1ccc2nnc(-c3ccccn3)n2n1,-13.5%
12,COc1ccc(C(=O)[C@H]2[C@H]3C(=O)N(c4ccccc4)C(=O)[C@H]3C3C=CC=NN32)cc1 (some centres unmarked),4.94%
13,Cc1ccc(N2CCN(CC(O)COc3ccc([N+](=O)[O-])cc3)CC2)cc1 (centres unmarked),-76.4%
14,Cc1ccc(NC(=O)CSc2nc3ccccc3c3nc(CCc4c(C)n[nH]c4C)nn23)cc1F,-11.7%
15,CC(C)c1ccc(OCC(O)CN2CCN(c3ccccc3)CC2)cc1.Cl (centres unmarked),-47.3%
16,CSc1nnc(-c2ccc(Br)s2)n1C,1.98%
17,O=C(COc1ccc(S(=O)(=O)N2CCOCC2)cc1)N1CCN(Cc2ccc3c(c2)OCO3)CC1,-10%
18,CC1CCC(NC(=O)CSc2nnnn2C)CC1 (centres unmarked),6.96%
19,O=C(COc1ccccc1C(=O)Nc1ccccc1)NCCc1ccccc1,34.4%
20,Cc1ccc(C(=O)NCCC(=O)Nc2ccccc2C)cc1,19.5%
21,CCCNC(=O)Cn1nc(C(F)(F)F)c2c1CCCC2,9.29%
22,COc1ccc(CNC(=O)c2oc3ccc(S(=O)(=O)N4CCOCC4)cc3c2C)cc1,7.71%
23,CCOc1cc(C(c2c(C)[nH][nH]c2=O)c2c(C)[nH][nH]c2=O)ccc1OC(=O)c1cccc([N+](=O)[O-])c1,-4.87%
24,Cc1ccc(S(=O)(=O)NCc2ccccc2)cc1C(=O)N(C)Cc1ccc(F)cc1,5.11%
25,O=[N+]([O-])c1cc(-n2cnnn2)ccc1N1CCC(Cc2ccccc2)CC1,-54.9%
26,Cc1cc(C)c(S(=O)(=O)Nc2cccc3nsnc23)c(C)c1,-3.18%
27,COc1ccc(-c2nc(CN3CCN(c4ncnc5ccccc45)CC3)c(C)o2)c(OC)c1,-66.8%
28,NC(=O)CC(NC(=O)Cc1ccc(Br)cc1)c1ccc(N2CCN(c3ccccn3)CC2)c([N+](=O)[O-])c1 (centres unmarked),17.2%
29,Cc1nonc1OC(C)CNCCNc1ccc([N+](=O)[O-])cc1.Cl (centres unmarked),-55.2%

# Source: publication PMC4336329 (PLoS ONE, 2015)
